Growth inhibition data for ten molecules are collected here from PubChem BioAssay (NCI).

Each structure is given as a SMILES string. The panel holds about 79,000 compounds, 15% with a hit somewhere; the sample as a whole holds those more often. A number with no mark means an inactive call. Activity calls are given as the source filed them. Cut-off read from the data, not from the text of the source: active = growth inhibition above about 70%; inactive = the rest.

The nature of experiment [1]: NCI Yeast Anticancer Drug Screen. Data for the rad50 strain (AID 155).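 Note: 0% = growth of vehicle-only cultures of the same strain.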 As to conditions: S. cerevisiae rad50 strain growth inhibition, stronger effect = higher value. The procedure, abridged:
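Relative growth inhibition (compound vs vehicle) was measured in yeast with a defined repair-gene alteration.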

The nature of experiment [2]: NCI Yeast Anticancer Drug Screen. Data for the mec2-1 strain (AID 157). As to conditions: S. cerevisiae mec2-1 strain, stronger effect = higher value. The essentials: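 Readout is yeast growth inhibition, normalised to vehicle-treated controls, in the mec2-1 strain exposed to compound.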
The nature of experiment [3]: NCI Yeast Anticancer Drug Screen. Data for the sgs1 mgt1 strain (AID 161).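 Note: 0% = growth of cultures given vehicle only.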 As to conditions: S. cerevisiae sgs1 mgt1 strain, stronger effect = higher value. The essentials: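 Growth of a repair-deficient yeast mutant was monitored after compound treatment and expressed as inhibition relative to vehicle-treated cultures.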
Experiment [4] is described as follows: NCI Yeast Anticancer Drug Screen. Data for the cln2 rad14 strain (AID 165).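 Note: 0% = growth equal to vehicle treated cultures.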 To be noted: S. cerevisiae cln2 rad14 strain, stronger effect = higher value. The procedure, abridged: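 Relative to vehicle controls, growth inhibition of compound-treated cln2 rad14 yeast was recorded.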
Experiment [5] in a line: NCI Yeast Anticancer Drug Screen. Data for the bub3 strain (AID 167). To be noted: S. cerevisiae bub3 mutant strain, stronger effect = higher value. The procedure, abridged:
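Screening used yeast with an engineered genetic alteration affecting cell cycle control. Compound-exposed cultures were compared with vehicle cultures, and reduced growth was taken as inhibition.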

Experiment [6] in a line: NCI Yeast Anticancer Drug Screen. Data for the mlh1 rad18 strain (AID 175). To be noted: S. cerevisiae mlh1 rad18 strain growth inhibition, stronger effect = higher value. The procedure, abridged:
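Test agents were incubated with a yeast strain of defined genotype (DNA damage repair defect). Inhibition of growth was derived by comparison with vehicle-exposed cultures.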

Setting [7] is: at 5.0 µM (retest, dose inferred, filed as 0.5).
The mark [8] stands for this setting: at 50.0 µM (retest, dose inferred, filed as 5.0).

With `C1=C(c2ccccc2)C(=Nc2ccccc2)SC1=Nc1ccccc1`, the growth inhibition in experiment [1] (setting [7]) is 52%; in experiment [1] (setting [8]) it was 100% (active); in experiment [1] (at 50.0 µM) it was 99% (active); in experiment [2] (setting [7]), 46%; in experiment [2] (setting [8]), 100% (active); in experiment [2] (at 50.0 µM) it was 99.5% (active). Moreover, the growth inhibition is 32% in experiment [3] (setting [7]); 99% (active) in experiment [3] (setting [8]); 99.5% (active) in experiment [3] (at 50.0 µM); 33% in experiment [4] (setting [7]); 99% (active) in experiment [4] (setting [8]); 99.3% (active) in experiment [4] (at 50.0 µM). In addition, the growth inhibition is 53% in experiment [5] (setting [7]); 99% (active) in experiment [5] (setting [8]); 99% (active) in experiment [5] (at 50.0 µM); 38% in experiment [6] (setting [7]); 99% (active) in experiment [6] (setting [8]); 99.5% (active) in experiment [6] (at 50.0 µM).
For `c1ccc2c(c1)oc1cc3ccncc3cc12`, the growth inhibition in experiment [1] (setting [7]) is 43%; in experiment [1] (setting [8]), 96% (active); in experiment [1] (at 50.0 µM) it was 96.8% (active); in experiment [2] (setting [7]), 11%; in experiment [2] (setting [8]), 86% (active); in experiment [2] (at 50.0 µM), 86.3% (active). Besides, the growth inhibition was 3% in experiment [3] (setting [7]); 83% (active) in experiment [3] (setting [8]); 94.8% (active) in experiment [3] (at 50.0 µM); 9% in experiment [4] (setting [7]); 89% (active) in experiment [4] (setting [8]); 92% (active) in experiment [4] (at 50.0 µM). Besides, the growth inhibition in experiment [5] (setting [7]) is 24%; in experiment [5] (setting [8]), 94% (active); in experiment [5] (at 50.0 µM) it was 96% (active); in experiment [6] (setting [7]), 14%; in experiment [6] (setting [8]) it was 92% (active); in experiment [6] (at 50.0 µM), 95.2% (active).
Take `COC1=CC2=CCC3C(CCC4(C)C(C(C)=O)CCC34)C2(C)CC1` (stereo not given): the growth inhibition is -8% in experiment [1] (setting [7]); 5% in experiment [1] (setting [8]); 42.5% in experiment [1] (at 50.0 µM); -7% in experiment [2] (setting [7]); 4% in experiment [2] (setting [8]); 13% in experiment [2] (at 50.0 µM). For the same molecule, the growth inhibition in experiment [3] (setting [7]) is -1%; in experiment [3] (setting [8]), 40%; in experiment [3] (at 50.0 µM), 49%; in experiment [4] (setting [7]), -2%; in experiment [4] (setting [8]) it was 14%; in experiment [4] (at 50.0 µM), 0.75%. In addition, the growth inhibition in experiment [5] (setting [7]) is -17%; in experiment [5] (setting [8]), -5%; in experiment [5] (at 50.0 µM), 47.6%; in experiment [6] (setting [7]), -12%; in experiment [6] (setting [8]), -2%; in experiment [6] (at 50.0 µM) it was 51.1%.
`CCCCN(CCCC)CC(O)c1cc(-c2ccc(Cl)cc2)nc2c(C)cccc12` (stereo not given): the growth inhibition in experiment [1] (setting [7]) was 0%; in experiment [1] (setting [8]), 94% (active); in experiment [1] (at 50.0 µM), 98% (active); in experiment [2] (setting [7]) it was 2%; in experiment [2] (setting [8]) it was 95% (active); in experiment [2] (at 50.0 µM), 97.3% (active). The growth inhibition was 19% in experiment [3] (setting [7]); 96% (active) in experiment [3] (setting [8]); 98.4% (active) in experiment [3] (at 50.0 µM); -4% in experiment [4] (setting [7]); 91% (active) in experiment [4] (setting [8]); 95.8% (active) in experiment [4] (at 50.0 µM). Moreover, the growth inhibition in experiment [5] (setting [7]) is -7%; in experiment [5] (setting [8]), 94% (active); in experiment [5] (at 50.0 µM) it was 89.8% (active); in experiment [6] (setting [7]) it was 7%; in experiment [6] (setting [8]) it was 95% (active); in experiment [6] (at 50.0 µM) it was 95.9% (active).
With `O=[N+]([O-])c1ccc(C2=Nn3cnnc3SC2)o1`, the growth inhibition in experiment [1] (setting [7]) was 2%; in experiment [1] (setting [8]), 36%; in experiment [1] (at 50.0 µM), 81.7% (active); in experiment [2] (setting [7]), 5%; in experiment [2] (setting [8]), 35%; in experiment [2] (at 50.0 µM), 20.9%. Also, the growth inhibition in experiment [3] (setting [7]) is 27%; in experiment [3] (setting [8]) it was 73% (active); in experiment [3] (at 50.0 µM) it was 80.8% (active); in experiment [4] (setting [7]), 1%; in experiment [4] (setting [8]), 29%; in experiment [4] (at 50.0 µM), 78.5% (active). In addition, the growth inhibition in experiment [5] (setting [7]) is 4%; in experiment [5] (setting [8]) it was 75% (active); in experiment [5] (at 50.0 µM) it was 59.3%; in experiment [6] (setting [7]), 18%; in experiment [6] (setting [8]), 84% (active); in experiment [6] (at 50.0 µM) it was 86.7% (active).
As for `COc1ccccc1NC(=O)C1=C(C)NC(C)=C(C(=O)Nc2ccccc2OC)C1c1ccc(OC)c(OC)c1`, the growth inhibition in experiment [1] (setting [7]) was 9%; in experiment [1] (setting [8]), 50%; in experiment [1] (at 50.0 µM), 55.9%; in experiment [2] (setting [7]), -3%; in experiment [2] (setting [8]), 43%; in experiment [2] (at 50.0 µM), 26.6%. Also, the growth inhibition in experiment [3] (setting [7]) is 9%; in experiment [3] (setting [8]), 48%; in experiment [3] (at 50.0 µM) it was 49.9%; in experiment [4] (setting [7]) it was -4%; in experiment [4] (setting [8]), 31%; in experiment [4] (at 50.0 µM) it was -38.9%. The growth inhibition in experiment [5] (setting [7]) was -1%; in experiment [5] (setting [8]), 51%; in experiment [5] (at 50.0 µM), -3.55%; in experiment [6] (setting [7]) it was 2%; in experiment [6] (setting [8]), 38%; in experiment [6] (at 50.0 µM), 23.9%.
As to `N#CC1Sc2ccccc2N1C(=O)Oc1ccccc1` (stereo not given), the growth inhibition in experiment [1] (setting [7]) was 3%; in experiment [1] (setting [8]) it was 98% (active); in experiment [1] (at 50.0 µM), 98.8% (active); in experiment [2] (setting [7]) it was 0%; in experiment [2] (setting [8]), 98% (active); in experiment [2] (at 50.0 µM), 98.7% (active). The growth inhibition in experiment [3] (setting [7]) was 5%; in experiment [3] (setting [8]), 98% (active); in experiment [3] (at 50.0 µM), 98.8% (active); in experiment [4] (setting [7]), 3%; in experiment [4] (setting [8]) it was 97% (active); in experiment [4] (at 50.0 µM), 98.2% (active). In addition, the growth inhibition in experiment [5] (setting [7]) was 15%; in experiment [5] (setting [8]), 98% (active); in experiment [5] (at 50.0 µM) it was 99.1% (active); in experiment [6] (setting [7]) it was 5%; in experiment [6] (setting [8]) it was 98% (active); in experiment [6] (at 50.0 µM), 98.8% (active).
In the case of `CN(c1ccc(Cl)cc1)S(=O)(=O)c1cccc([N+](=O)[O-])c1`, the growth inhibition is -6% in experiment [1] (setting [7]); 52% in experiment [1] (setting [8]); 42.7% in experiment [1] (at 50.0 µM); -13% in experiment [2] (setting [7]); 71% (active) in experiment [2] (setting [8]); 42.8% in experiment [2] (at 50.0 µM). Moreover, the growth inhibition in experiment [3] (setting [7]) is -6%; in experiment [3] (setting [8]), 62%; in experiment [3] (at 50.0 µM), 70.8% (active); in experiment [4] (setting [7]) it was 27%; in experiment [4] (setting [8]) it was 48%; in experiment [4] (at 50.0 µM) it was 48.4%. The growth inhibition in experiment [5] (setting [7]) is -28%; in experiment [5] (setting [8]) it was 90% (active); in experiment [5] (at 50.0 µM), 78% (active); in experiment [6] (setting [7]), -11%; in experiment [6] (setting [8]), 51%; in experiment [6] (at 50.0 µM), 58.9%.
In the case of `CC(=O)CC(C)=O.CCN(CC)CC[C-]=O.[Pd+2]`, the growth inhibition in experiment [1] (setting [7]) was 1%; in experiment [1] (setting [8]), 54%; in experiment [1] (at 50.0 µM) it was 66.9%; in experiment [2] (setting [7]), 8%; in experiment [2] (setting [8]) it was 33%; in experiment [2] (at 50.0 µM), 70.8% (active). Further, the growth inhibition is -5% in experiment [3] (setting [7]); 22% in experiment [3] (setting [8]); 73.5% (active) in experiment [3] (at 50.0 µM); 21% in experiment [4] (setting [7]); 32% in experiment [4] (setting [8]); 9.6% in experiment [4] (at 50.0 µM). Further, the growth inhibition was -1% in experiment [5] (setting [7]); 33% in experiment [5] (setting [8]); 76.5% (active) in experiment [5] (at 50.0 µM); 0% in experiment [6] (setting [7]); 54% in experiment [6] (setting [8]); 74.9% (active) in experiment [6] (at 50.0 µM).
As for `COC(=O)[C@]1(C)CCC[C@]2(C)c3ccc(C(C)C)cc3C(=O)C[C@@H]12`, the growth inhibition in experiment [1] (setting [7]) is 5%; in experiment [1] (setting [8]), 87% (active); in experiment [1] (at 50.0 µM), 95.9% (active); in experiment [2] (setting [7]), 4%; in experiment [2] (setting [8]), 90% (active); in experiment [2] (at 50.0 µM) it was 99% (active). For the same molecule, the growth inhibition in experiment [3] (setting [7]) is 1%; in experiment [3] (setting [8]), 93% (active); in experiment [3] (at 50.0 µM), 96.2% (active); in experiment [4] (setting [7]), 4%; in experiment [4] (setting [8]), 82% (active); in experiment [4] (at 50.0 µM), 89.5% (active). Also, the growth inhibition in experiment [5] (setting [7]) was 6%; in experiment [5] (setting [8]) it was 88% (active); in experiment [5] (at 50.0 µM), 97.7% (active); in experiment [6] (setting [7]), -9%; in experiment [6] (setting [8]) it was 73% (active); in experiment [6] (at 50.0 µM), 94.5% (active).
